36 compounds from PubChem BioAssay (NCATS) can be followed below.

Each structure is given as a SMILES string. Records with an inconclusive call do not appear. A number with no mark means an inactive call. Activity calls are given as the source filed them. The call rests on the fitted dose curve; in most records, active means well fitted curve in the direction sought with a large enough effect; inconclusive means small, poorly fitted or top-dose-only effect, or another doubt; inactive means no such curve, though single readings can be large; an effect the other way counts as inactive or inconclusive.
On the % scale 0 is the no-effect control and ±100 the full control effect.

Calcium and integrin-binding protein 1 (Homo sapiens), sequence (Q99828 whole entry, looked up): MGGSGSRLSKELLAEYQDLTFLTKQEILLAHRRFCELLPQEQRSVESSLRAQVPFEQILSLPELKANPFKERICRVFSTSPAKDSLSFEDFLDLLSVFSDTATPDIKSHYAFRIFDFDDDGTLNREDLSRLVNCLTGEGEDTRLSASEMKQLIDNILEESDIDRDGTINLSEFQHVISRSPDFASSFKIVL

The first experiment addresses Calcium and integrin-binding protein 1 (Homo sapiens) (UniProt Q99828). Kind of experiment: Primary qHTS for Identification of Calcium Integrin Binding Protein 1 (CIB1) Competitor (AID 1508620). Further: potency means the concentration at half of the fitted maximal effect.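 On activity change, negative = inhibition: GST tagged CIB1 binding a fluorescein labelled alphaIIb integrin peptide tracer; top concentration of the series differs between compounds.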 The note with it: CIB1-GST / FITC-alphaIIb peptide fluorescence polarization; series mostly up to 114 µM; activity change, negative = inhibition: at the top concentration. The method, boiled down: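 CIB1-GST (1 uM final) and compound incubated 15 min at room temperature before adding FITC-alphaIIb peptide tracer (100 nM final). Competition for binding read by fluorescence polarization (ex 480, em 540) after another 15 min at room temperature.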
On the technique in general: Quantitative high-throughput screening tests each substance at several concentrations.
Consider `c1ccc(CC2=NCCN2)cc1`, for which the “activity change, negative = inhibition” value is -0.722%.

Turning to `COc1cc([C@H]2Oc3cc([C@H]4Oc5cc(O)cc(O)c5C(=O)[C@@H]4O)ccc3O[C@@H]2CO)ccc1O`, the Potency was 35.5 µM (active).

As to `C[C@@]12C(=O)OC(=O)[C@]1(C)C1CCC2O1`, the “activity change, negative = inhibition” value is 8.96%.

On to `CC(C)n1c(/C=C/[C@@H](O)C[C@@H](O)CC(=O)O)c(-c2ccc(F)cc2)c2ccccc21`, for which the “activity change, negative = inhibition” value is 3.2%.

`C[C@H]1O[C@@H](O[C@H]2CC[C@@]3(C)[C@H](CC[C@@H]4[C@@H]3C[C@@H](O)[C@]3(C)[C@@H](C5=CC(=O)OC5)CC[C@]43O)C2)C[C@H](O)[C@@H]1O[C@H]1C[C@H](O)[C@H](O[C@H]2C[C@H](O)[C@H](O[C@@H]3O[C@H](CO)[C@@H](O)[C@H](O)[C@H]3O)[C@@H](C)O2)[C@@H](C)O1`: the “activity change, negative = inhibition” value was -17.1%.

Take `CCN(CC)CCOc1ccc2c(c1)C(=O)c1cc(OCCN(CC)CC)ccc1-2`: the “activity change, negative = inhibition” value is 2.85%.

`CC(C)(C)NC[C@H](O)COc1nsnc1N1CCOCC1`: the “activity change, negative = inhibition” value is -1.54%.

Regarding `CC1(C)OC[C@@H]2O[C@@]3(C(=O)O)OC(C)(C)O[C@H]3[C@@H]2O1`, the “activity change, negative = inhibition” value is -0.0501%.

Regarding `O=c1[nH]c(=O)n([C@H]2C[C@H](O)[C@@H](CO)O2)cc1F`, the “activity change, negative = inhibition” value is 4.91%.

With `CCN(CC)CCOc1ccccc1C(=O)CCc1ccccc1`, the “activity change, negative = inhibition” value is -0.283%.

Regarding `CCC(Cc1c(I)cc(I)c(N)c1I)C(=O)O` (stereo not drawn), the “activity change, negative = inhibition” value was -1.17%.

With `COc1ccc(-c2cc(C(F)F)nn2-c2ccc(S(N)(=O)=O)cc2)cc1F`, the “activity change, negative = inhibition” value was 0.0092%.

In the case of `CCCCCN=C(N)N/N=C/c1c[nH]c2ccc(OC)cc12`, the “activity change, negative = inhibition” value was -13.9%.

For `CC[C@]12CCCN3CCc4c(n(c5ccccc45)C(=O)C1)[C@@H]32`, the Potency entry is “inactive”.

Regarding `CN(C)CCOC(c1ccc(Cl)cc1)c1ccccn1` (stereo not drawn), the “activity change, negative = inhibition” value was -2.1%.

On to `CCC(CC)(CC(=O)Nc1cccc(/C=C/c2nc(C3CCC3)cs2)c1)C(=O)O`, for which the “activity change, negative = inhibition” value was -7.97%.

As for `CNCCCCOc1ccccc1Cc1ccccc1`, the “activity change, negative = inhibition” value is 1.87%.

As for `Nc1nc(Cl)nc2c1ncn2[C@@H]1O[C@H](CO)[C@@H](O)[C@@H]1F`, the “activity change, negative = inhibition” value was -4.07%.

Regarding `C[C@]12CCC(=O)C=C1C=C[C@@H]1[C@@H]2CC[C@@]2(C)[C@H]1CC[C@@]21CCC(=O)O1`, the “activity change, negative = inhibition” value is 1.12%.

For `CC(O)Cn1cnc2c1c(=O)n(C)c(=O)n2C` (stereo not drawn), the “activity change, negative = inhibition” value was 2.91%.

In the case of `CCCCCCCCNC(C)C(O)c1ccc(SC(C)C)cc1` (stereo not drawn), the “activity change, negative = inhibition” value is -3.2%.

Turning to `CCOC(=O)c1ccc(N)cc1`, the “activity change, negative = inhibition” value was 10.2%.

Regarding `C#C[C@]1(O)CC[C@H]2[C@@H]3CCc4cc(OC)ccc4[C@H]3CC[C@@]21C`, the “activity change, negative = inhibition” value is 1.71%.

As to `C#C[C@]1(OC(C)=O)CC[C@H]2[C@@H]3CCC4=C/C(=N/O)CC[C@@H]4[C@H]3CC[C@@]21CC`, the “activity change, negative = inhibition” value was -1.24%.

For the compound `N/C(=N\N=C\c1ccc(Cl)cc1)N/N=C/c1ccc(Cl)cc1`, the “activity change, negative = inhibition” value was -0.602%.

Take `CCCCCCCCCCCCCC[N+](C)(C)Cc1ccccc1`: the “activity change, negative = inhibition” value was -1.53%.

`O=C(c1ccc(F)cc1)C1CCN(CCn2c(=S)[nH]c3ccccc3c2=O)CC1`: the “activity change, negative = inhibition” value is -3.69%.

Take `O=C(O)C1(C(=O)O)CCC1.[NH2-].[NH2-].[Pt+2]`: the “activity change, negative = inhibition” value was -2.68%.

On to `CCO[C@@H]1O[C@H](C(COCc2ccccc2)OCc2ccccc2)[C@H](OCc2ccccc2)[C@H]1O` (stereo partly drawn), for which the “activity change, negative = inhibition” value is 0.0222%.

On to `CC1(COc2ccc(CC3SC(=O)NC3=O)cc2)CCCCC1` (stereo not drawn), for which the “activity change, negative = inhibition” value was -5.9%.

As to `O=C(CN1CCN(Cc2ccc3c(c2)OCO3)CC1)N1c2ccccc2Sc2ccccc21`, the “activity change, negative = inhibition” value is -3.63%.

For `CCOC(=O)C(C#N)=C(c1ccccc1)c1ccccc1`, the “activity change, negative = inhibition” value was -0.311%.

`CCN(CC)CCNc1ccc(CO)c2sc3ccccc3c(=O)c12`: the “activity change, negative = inhibition” value is -16.8%.

For `O=C(O)C(Cc1cc(I)c(O)c(I)c1)c1ccccc1` (stereo not drawn), the “activity change, negative = inhibition” value was 1.08%.

For the compound `N[C@H](C(=O)O)[C@@H](O)c1ccc(O)c(O)c1`, the “activity change, negative = inhibition” value was -9.94%.

As for `CC(C(=O)O)c1cccc(Oc2ccccc2)c1` (stereo not drawn), the “activity change, negative = inhibition” value is 3.82%.

System in the next experiment: not listed separately
Put plainly: Primary qHTS for small molecule stabilizers of the endoplasmic reticulum resident proteome: Secreted ER Calcium Modulated Protein (SERCaMP) assay (AID 1508630). Conditions: SH-SY5Y GLuc-SERCaMP (Gaussia luciferase released on ER calcium loss) secretion, thapsigargin, luminescence; series mostly up to 38.4 µM; activity change, negative = inhibition: at the top concentration. The gist of the method: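 GLuc-SERCaMP-expressing SH-SY5Y cells, pretreated 16 h with compound, are challenged with thapsigargin to empty ER calcium stores; after 4 h, coelenterazine is added directly to the medium and luminescence is imaged.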
As for `c1ccc(CC2=NCCN2)cc1`, the “activity change, negative = inhibition” value is -3.56%.

In the case of `COc1cc([C@H]2Oc3cc([C@H]4Oc5cc(O)cc(O)c5C(=O)[C@@H]4O)ccc3O[C@@H]2CO)ccc1O`, the “activity change, negative = inhibition” value is -19.9%.

In the case of `C[C@@]12C(=O)OC(=O)[C@]1(C)C1CCC2O1`, the “activity change, negative = inhibition” value is 153%.

In the case of `C[C@H]1O[C@@H](O[C@H]2CC[C@@]3(C)[C@H](CC[C@@H]4[C@@H]3C[C@@H](O)[C@]3(C)[C@@H](C5=CC(=O)OC5)CC[C@]43O)C2)C[C@H](O)[C@@H]1O[C@H]1C[C@H](O)[C@H](O[C@H]2C[C@H](O)[C@H](O[C@@H]3O[C@H](CO)[C@@H](O)[C@H](O)[C@H]3O)[C@@H](C)O2)[C@@H](C)O1`, the “activity change, negative = inhibition” value was 59.9%.

In the case of `CCN(CC)CCOc1ccc2c(c1)C(=O)c1cc(OCCN(CC)CC)ccc1-2`, the Potency result was “inactive”.

In the case of `CC(C)(C)NC[C@H](O)COc1nsnc1N1CCOCC1`, the Potency result was “inactive”.

For the compound `O=c1[nH]c(=O)n([C@H]2C[C@H](O)[C@@H](CO)O2)cc1F`, the “activity change, negative = inhibition” value is 31.6%.

Regarding `CCN(CC)CCOc1ccccc1C(=O)CCc1ccccc1`, the “activity change, negative = inhibition” value is -23%.

For the compound `COc1ccc(-c2cc(C(F)F)nn2-c2ccc(S(N)(=O)=O)cc2)cc1F`, the “activity change, negative = inhibition” value was 28.7%.

With `CCCCCN=C(N)N/N=C/c1c[nH]c2ccc(OC)cc12`, the “activity change, negative = inhibition” value was 313%.

As to `CC[C@]12CCCN3CCc4c(n(c5ccccc45)C(=O)C1)[C@@H]32`, the “activity change, negative = inhibition” value is 37.6%.

For `CN(C)CCOC(c1ccc(Cl)cc1)c1ccccn1` (stereo not drawn), the “activity change, negative = inhibition” value was -21.3%.

For the compound `CCC(CC)(CC(=O)Nc1cccc(/C=C/c2nc(C3CCC3)cs2)c1)C(=O)O`, the Potency result is “inactive”.

With `CNCCCCOc1ccccc1Cc1ccccc1`, the Potency entry was “inactive”.

Consider `Nc1nc(Cl)nc2c1ncn2[C@@H]1O[C@H](CO)[C@@H](O)[C@@H]1F`, for which the “activity change, negative = inhibition” value is 129%.

Regarding `CCCCCCCCNC(C)C(O)c1ccc(SC(C)C)cc1` (stereo not drawn), the “activity change, negative = inhibition” value is 82.1%.

With `CCOC(=O)c1ccc(N)cc1`, the “activity change, negative = inhibition” value is -13.3%.

For `C#C[C@]1(O)CC[C@H]2[C@@H]3CCc4cc(OC)ccc4[C@H]3CC[C@@]21C`, the “activity change, negative = inhibition” value is -14.5%.

With `C#C[C@]1(OC(C)=O)CC[C@H]2[C@@H]3CCC4=C/C(=N/O)CC[C@@H]4[C@H]3CC[C@@]21CC`, the “activity change, negative = inhibition” value was 11.4%.

In the case of `N/C(=N\N=C\c1ccc(Cl)cc1)N/N=C/c1ccc(Cl)cc1`, the “activity change, negative = inhibition” value is 82.3%.

Turning to `CCCCCCCCCCCCCC[N+](C)(C)Cc1ccccc1`, the “activity change, negative = inhibition” value is 15.1%.

With `CCO[C@@H]1O[C@H](C(COCc2ccccc2)OCc2ccccc2)[C@H](OCc2ccccc2)[C@H]1O` (stereo partly drawn), the “activity change, negative = inhibition” value was -25.6%.

Turning to `CC1(COc2ccc(CC3SC(=O)NC3=O)cc2)CCCCC1` (stereo not drawn), the Potency result was “inactive”.

For the compound `O=C(CN1CCN(Cc2ccc3c(c2)OCO3)CC1)N1c2ccccc2Sc2ccccc21`, the “activity change, negative = inhibition” value is -24.1%.

On to `CCOC(=O)C(C#N)=C(c1ccccc1)c1ccccc1`, for which the “activity change, negative = inhibition” value was 12.4%.

`CCN(CC)CCNc1ccc(CO)c2sc3ccccc3c(=O)c12`: the “activity change, negative = inhibition” value was 107%.

In the case of `O=C(O)C(Cc1cc(I)c(O)c(I)c1)c1ccccc1` (stereo not drawn), the “activity change, negative = inhibition” value is -12.2%.
